The source made the active and inactive calls.
Key:
[1] = compound effects on lung adenocarcinoma cell viability – A549, calcein-AM fluorescence, 48 h, basal, profiling panel (AID 1162); conditions: higher = more signal
[2] = compound effects on differentiated 3T3-L1 adipocyte viability – cell-based, 3T3-L1 adipocytes, calcein-AM fluorescence, 48 h, basal, profiling panel (AID 1163); conditions: 3T3-L1 adipocytes viability, higher = more signal
[3] = compound effects on hepatocellular carcinoma cell viability – HepG2, calcein-AM fluorescence, 48 h, basal, profiling panel (AID 1164); conditions: higher = more signal
[4] = compound effects on multiple myeloma cell viability – MM1S, calcein-AM fluorescence, 48 h, basal, profiling panel (AID 1165); conditions: higher = more signal
[5] = calcein-AM signal in unstimulated myeloma cells – cell-based, calcein-AM fluorescence, 48 h, PK04 Diversity Set, profiling panel (AID 1166); conditions: RPMI8226 myeloma viability, higher = more signal;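 also: cells grown under basal conditions without added stimulus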
[6] = JC-1 mitochondrial signal, unstimulated HepG2 cells – cell-based, JC-1 fluorescence, 24 h, 100 nL compound, profiling panel (AID 1167); conditions: HepG2 mitochondrial potential, higher = more signal
[7] = JC-1 mitochondrial signal, unstimulated adipocytes – cell-based, JC-1 fluorescence, 3T3-L1 adipocytes, 24 h, 100 nL compound, profiling panel (AID 1168); conditions: JC-1 mitochondrial fluorescence, higher = more signal, called active from +8 up or from −8 down
[8] = JC-1 mitochondrial signal, unstimulated myeloma cells – cell-based, JC-1 fluorescence, RPMI8226, 24 h, 100 nL compound, profiling panel (AID 1169); conditions: JC-1 mitochondrial potential fluorescence, higher = more signal
[9] = JC-1 mitochondrial signal, unstimulated MM1S myeloma – cell-based, JC-1 fluorescence, 24 h, 100 nL compound, profiling panel (AID 1170); conditions: MM1S mitochondrial potential, higher = more signal
[10] = resazurin metabolic signal in A549 cells – cell-based, resazurin fluorescence, 24 h, PK04 Diversity Set, profiling panel (AID 1171); conditions: A549 viability, higher = more signal, called active from +8 up or from −8 down
Also: test concentration not given here.

With `C=CCC(OC(C)=O)[C@@H]1[C@@H](N(Cc2ccc(-c3cccc(C(F)(F)F)c3)o2)C(=O)Cc2ccc(F)cc2)c2cc(OCCCO)ccc2N1C(=O)Cc1ccc(OC)cc1` (stereo not given in full) the z-score [1] was 1.31, the z-score [2] was 1.16 and the z-score [3] was 0.892. It also gave a z-score [4] of -0.394, a z-score [5] of 0.274 and a z-score [6] of 2.87. For the same compound, the z-score [7] was 0.649 (inactive), the z-score [8] was -0.386 and the z-score [9] was -0.195. The z-score [10] was 0.555 (inactive).

`CC(=O)NCCCC[C@@H]1NC(=O)[C@@H]2C[C@H](C(=O)NCCCCCCNC(=O)CS)[C@H](c3cccc(OCCO)c3)N2C1=O` showed a z-score [1] of 0.0596, a z-score [2] of -0.834 and a z-score [3] of 0.282. It also gave a z-score [4] of 0.211, a z-score [5] of 0.132 and a z-score [6] of -0.387. The z-score [7] was 0.0104 (inactive), the z-score [8] was -0.811 and the z-score [9] was -0.333. The z-score [10] was -0.435 (inactive).

With `CC(C)C[C@@H]1NC(=O)[C@@H]2C[C@H](C(=O)NCCCCCN)[C@H](c3cccc(OCCO)c3)N2C1=O` the z-score [1] was 0.938, the z-score [2] was 0.624 and the z-score [3] was 1.89. It also gave a z-score [4] of 0.767, a z-score [5] of 1.26 and a z-score [6] of 1.75. The z-score [7] was 0.00134 (inactive), the z-score [8] was -0.71 and the z-score [9] was -0.495. For the same compound, the z-score [10] was -0.217 (inactive).

`O=C(NCc1ccc(F)cc1)[C@H]1C[C@H]2C(=O)N[C@@H](Cc3ccccc3)C(=O)N2[C@H]1c1ccc(O)cc1` gave a z-score [1] of 0.0416, a z-score [2] of 0.17 and a z-score [3] of 0.0329. For the same compound, the z-score [4] was -0.973, the z-score [5] was -0.27 and the z-score [6] was 1.11. The z-score [7] was 0.672 (inactive), the z-score [8] was 0.736 and the z-score [9] was 0.453. The z-score [10] was 0.278 (inactive).

`NC(=O)[C@@H]1[C@H]2C(=O)O[C@H](c3ccccc3)[C@H](c3ccccc3)N2[C@H](c2ccc(O)cc2)[C@@]12C(=O)Nc1ccc(C#CC3(O)CCCCCC3)cc12` gave a z-score [1] of 0.735, a z-score [2] of -0.0487 and a z-score [3] of 0.338. It also gave a z-score [4] of -1.44, a z-score [5] of -0.482 and a z-score [6] of -0.717. For the same compound, the z-score [7] was -0.928 (inactive), the z-score [8] was -0.566 and the z-score [9] was -0.0259. The z-score [10] was 0.399 (inactive).

With `O=C1O[C@H](c2ccccc2)[C@H](c2ccccc2)N2[C@H]1[C@@H](C(=O)Nc1nc3ccccc3s1)[C@]1(C(=O)Nc3ccc(C#CCCO)cc31)[C@H]2c1ccc(OCCO)cc1` the z-score [1] was 0.233, the z-score [2] was 0.205 and the z-score [3] was 1.03. It also gave a z-score [4] of -0.265, a z-score [5] of 0.743 and a z-score [6] of -3.28. For the same compound, the z-score [7] was 0.491 (inactive), the z-score [8] was -0.995 and the z-score [9] was -1.49. The z-score [10] was 0.441 (inactive).

With `O=C1NC(=O)C2C1C=CC(C(O)c1ccccc1)N2Nc1ccc(Cl)cc1Cl` (stereo not given) the z-score [1] was 0.0862, the z-score [2] was -0.0715 and the z-score [3] was -1.48. The z-score [4] was -3.55, the z-score [5] was -3.28 and the z-score [6] was -3.07. For the same compound, the z-score [7] was -0.544 (inactive), the z-score [8] was -1.09 and the z-score [9] was -1.59. For the same compound, the z-score [10] was -1.92 (inactive).

In the case of `C=CC[C@]1(C(=O)N2CCCCC2)N=C(c2ccc(OCCCO)cc2)O[C@H]1c1ccccc1`, the z-score [1] was 0.396, the z-score [2] was 0.0234 and the z-score [3] was -0.426. It also gave a z-score [4] of -2.35, a z-score [5] of -1.35 and a z-score [6] of 0.53. The z-score [7] was -0.0613 (inactive), the z-score [8] was -1.16 and the z-score [9] was 0.447. For the same compound, the z-score [10] was 2.72 (inactive).

`CCCC[C@@H]1C[C@H]1[C@@H](NC(=O)c1ccco1)c1ccc(Cl)cc1` gave a z-score [1] of -2.3, a z-score [2] of -0.679 and a z-score [3] of -0.746. The z-score [4] was -1.95, the z-score [5] was -2.24 and the z-score [6] was 2.38. For the same compound, the z-score [7] was -0.732 (inactive), the z-score [8] was -0.318 and the z-score [9] was -1.37. For the same compound, the z-score [10] was 0.473 (inactive).

With `Cc1ccc(S[C@]2(C(=O)NCCN3CCOCC3)CC(=O)N(Cc3ccccc3)[C@@H]2c2ccc(CO)cc2I)cc1` the z-score [1] was -0.242, the z-score [2] was 1.1 and the z-score [3] was -0.705. The z-score [4] was -2.08, the z-score [5] was -2.5 and the z-score [6] was 0.119. The z-score [7] was -0.688 (inactive), the z-score [8] was -0.383 and the z-score [9] was -2.44. The z-score [10] was 0.394 (inactive).

Work on `COCCCN1C(=O)[C@@]2(c3ccc([N+](=O)[O-])cc3)CC(=O)N(C3CCCCC3)[C@@H]2c2ccc(CO)cc21` yielded a z-score [1] of -0.794, a z-score [2] of -1.03 and a z-score [3] of 0.14. The z-score [4] was 0.819, the z-score [5] was -1.23 and the z-score [6] was -0.393. The z-score [7] was 0.939 (inactive), the z-score [8] was -0.739 and the z-score [9] was -0.847. For the same compound, the z-score [10] was -1.18 (inactive).

Work on `CC(C)[C@@H](CO)NC(=O)[C@H]1[C@@H](c2ccccc2)N(c2ccccc2)O[C@@H]1C` yielded a z-score [1] of 0.407, a z-score [2] of -0.159 and a z-score [3] of 0.319. The z-score [4] was 0.714, the z-score [5] was 0.285 and the z-score [6] was 0.324. For the same compound, the z-score [7] was 0.392 (inactive), the z-score [8] was 0.354 and the z-score [9] was -1.11. The z-score [10] was 0.959 (inactive).

`[N-]=[N+]=NCc1ccccc1[C@@H]1OC(c2ccc(OCCCO)cc2)=N[C@]1(CCS(=O)(=O)c1ccccc1)C(=O)NCCN1CCOCC1` gave a z-score [1] of 1.68, a z-score [2] of -0.0282 and a z-score [3] of 1.61. The z-score [4] was 0.377, the z-score [5] was 0.501 and the z-score [6] was 0.374. For the same compound, the z-score [7] was 0.995 (inactive), the z-score [8] was 0.127 and the z-score [9] was -0.806. The z-score [10] was -0.597 (inactive).

`COc1ccc(C(=O)Nc2cccc(CN3C(=O)[C@]4(O[C@H](CCO)[C@@H]([Si](C)(C)c5ccc(OC)cc5)[C@@H]4C)c4ccccc43)c2)cc1` showed a z-score [1] of -4.13, a z-score [2] of -0.564 and a z-score [3] of -4.73. For the same compound, the z-score [4] was -2.78, the z-score [5] was -4.35 and the z-score [6] was -2.23. For the same compound, the z-score [7] was -1.37 (inactive), the z-score [8] was -0.73 and the z-score [9] was -1.96. For the same compound, the z-score [10] was -6.33 (inactive).

Work on `C[N+](C)(C)CCCCNC(=O)[C@H]1C[C@H]2C(=O)N[C@@H](Cc3ccccc3)C(=O)N2[C@H]1c1ccc(O)cc1` yielded a z-score [1] of -0.111, a z-score [2] of -0.649 and a z-score [3] of 0.0005. It also gave a z-score [4] of 0.27, a z-score [5] of -0.546 and a z-score [6] of 0.169. The z-score [7] was -0.333 (inactive), the z-score [8] was -0.831 and the z-score [9] was -1.13. For the same compound, the z-score [10] was -0.486 (inactive).
